Reference: PubChem BioAssay

Columns and labels:
[1] = tested on: Botulinum neurotoxin type F light chain protease (Clostridium botulinum); assay: Botulinum neurotoxin type F light chain protease inhibition, multiplex microsphere flow cytometry, validation set (AID 588459); conditions: multiplex microsphere protease substrate cleavage assay, at 10 µM, stronger effect = higher value
[2] = molecular target: Botulinum neurotoxin type A (Clostridium botulinum) (UniProt P0DPI0); assay: BoNT/A light chain protease inhibitors, biochemical, multiplex microsphere flow cytometry, validation set (AID 588460); conditions: at 10 µM, stronger effect = higher value
[3] = molecular target: Lethal factor (Bacillus anthracis) (UniProt P15917); assay: Lethal factor protease inhibitors, Bacillus anthracis, multiplex microsphere cleavage assay, validation set (AID 588461); conditions: flow cytometry, at 10 µM, stronger effect = higher value

Measured: inhibition

COc1ccc(CCN2C(=O)CSC2c2ccc(OC)c(OC)c2)cc1OC (centres undefined)
inactive: [1] -3.4% | [2] 0.4% | [3] 6.7%

O=c1oc2c(CN3CCN(CCO)CC3)c(O)ccc2cc1-c1ccccn1
inactive: [1] -0.2% | [2] 0.8% | [3] -4.2%

COc1cc2c(cc1OC)C1(CCCCC1)CN(C)C2
inactive: [1] 1.7% | [2] -1.2% | [3] -1.7%

COc1ccc2cc(C(=O)OC(C)C)sc(=O)c2c1OC
inactive: [1] 0% | [2] 1.8% | [3] -5.8%

Cc1[nH]c2ccccc2c1/C=C/c1nc2ccccc2c(=O)n1CCO
inactive: [1] 0% | [2] -0.4% | [3] 0.2%

CN1CCN(CC/C=C2/c3ccccc3Sc3ccc(S(=O)(=O)N(C)C)cc32)CC1
inactive: [1] 3.2% | [2] 0.9% | [3] 0%

Cc1nonc1CN(C)C(=O)c1ccc(OC2CCN(C(=O)c3cccnc3)CC2)cc1
inactive: [1] 3.6% | [2] 1.2% | [3] 10.7%

COc1ccc(-c2coc3c(CN4CCOCC4)c(O)ccc3c2=O)cc1
inactive: [1] 2.6% | [2] 0.6% | [3] 4.1%

Cc1cc(-c2ccccc2)nnc1NCCN1CCOCC1
inactive: [1] -0.7% | [2] -0.4% | [3] -2.3%

CCOC(=O)C1C(=O)OC(C)(C)C1C(C)C(=O)c1ccc(C)cc1 (centres undefined)
inactive: [1] 4.4% | [2] 0.5% | [3] 4.6%

CNCCCN1c2ccccc2CCc2ccccc21
inactive: [1] -0.9% | [2] -0.6% | [3] 3.8%

CC(=O)CSc1ncnc2c1cnn2-c1ccccc1
inactive: [1] 2.3% | [2] 0.8% | [3] -1.6%

CC(=O)Nc1ccc(CN2CCN(C3CCCCC3)C(CCO)C2)cc1 (centres undefined)
inactive: [1] -0.2% | [2] -1.1% | [3] -3.7%

COc1ccc(CCNC(=O)C(=O)Nc2ccc3c(c2)OCO3)cc1OC
inactive: [1] 1.8% | [2] -0.8% | [3] -0.3%

COc1ccc2c(c1OC)C(C1c3c(cc4c(c3OC)OCO4)CCN1C)OC2=O (centres undefined)
inactive: [1] 1.6% | [2] -0.7% | [3] 3.5%

CCOc1cccc(N2C(=O)CC(N(CCc3ccc(OC)c(OC)c3)C(=O)CC)C2=O)c1 (centres undefined)
inactive: [1] 4.3% | [2] 0.7% | [3] 0.4%

CC1=C(C)C(=O)C(CCCCC#CCCCC#CCO)=C(C)C1=O
inactive: [1] -2.1% | [2] 0.4% | [3] -2.3%

CC(=O)c1ccc(CCCCCCCCCC(=O)O)s1
inactive: [1] 1.9% | [2] 0.3% | [3] -1%

COc1ccc2c3c([nH]c2c1)C1(NCC3)C(=O)Nc2ccccc21 (centres undefined)
inactive: [1] -3% | [2] -0.7% | [3] -4.5%

O=C(CC(C(=O)O)c1c[nH]c2ccccc12)c1ccccc1 (centres undefined)
inactive: [1] 0.3% | [2] 2% | [3] 6.4%

O=C(Oc1ccccc1)Oc1ccc2c(c1)oc(=O)c1ccccc12
inactive: [1] -1.6% | [2] -0.4% | [3] 0.9%

Cc1onc(-c2c(Cl)cccc2Cl)c1C(=O)NC1C(=O)N2C1SC(C)(C)C2C(=O)O (centres undefined)
inactive: [1] 1.2% | [2] 0.2% | [3] 2.3%

COc1cccc(CC(=O)NCC2COc3ccccc3O2)c1OC (centres undefined)
inactive: [1] -2.4% | [2] 0.4% | [3] 0.6%

C[C@@H]1C[C@H]2[C@@H]3CCC4=CC(=O)C=C[C@]4(C)[C@@]3(F)[C@@H](O)C[C@]2(C)[C@H]1C(=O)CO
inactive: [1] 0.3% | [2] -1.7% | [3] 7.4%

Clc1cc(-c2ccc(/C=N/n3cnnc3)o2)ccc1Br
inactive: [1] -3.6% | [2] -0.3% | [3] 0.9%

COc1ccc(CCN=C(N)C(C)c2ccccc2)cc1OC (centres undefined)
inactive: [1] -0.2% | [2] 0% | [3] 6.6%

CC(=O)NC1C(OCc2ccccc2)OC(COC(C)=O)C(OC(C)=O)C1OC(C)=O (centres undefined)
inactive: [1] -1.4% | [2] -1.9% | [3] -2.2%

O=C1C2C3C=CC(C4CC34)C2C(=O)N1/N=C/c1ccc(-c2ccc([N+](=O)[O-])cc2)o1 (centres undefined)
inactive: [1] 2.1% | [2] 3.4% | [3] -1.8%

O=C(NC(CO)Cc1ccc([N+](=O)[O-])cc1)C(Cl)Cl (centres undefined)
inactive: [1] 0.6% | [2] -1.5% | [3] -1.4%

NS(=O)(=O)c1cc2c(cc1Cl)NC(C(Cl)Cl)NS2(=O)=O (centres undefined)
inactive: [1] -0.3% | [2] 0.1% | [3] -3%

COc1ccccc1NC(=O)C12CCC(C)(C(=O)C1)C2(C)C (centres undefined)
inactive: [1] -1% | [2] 0.8% | [3] 0.3%

CC(=O)[C@@]1(O)CC[C@H]2[C@@H]3CCC4=CC(=O)CC[C@]4(C)[C@H]3[C@@H](O)C[C@@]21C
inactive: [1] 2.3% | [2] -1.1% | [3] 1.8%

CC1(C)CC(c2csc(N)n2)CCO1 (centres undefined)
inactive: [1] -0.4% | [2] -1% | [3] -8.4%

COc1ccc2[nH]c(C)c(CN3CCC(C)CC3)c(=O)c2c1
inactive: [1] -0.8% | [2] 0.1% | [3] -5.9%

CCOC(=O)c1cccc(P(C)(C)=O)c1
inactive: [1] -1.1% | [2] -0.5% | [3] -5%

OCCN(Cc1nc(-c2ccc3c(c2)OCO3)no1)Cc1cccs1
inactive: [1] 2.4% | [2] 0.4% | [3] 2%

CC(=O)OCC(=O)C1=CCC2C3CCC4=CC(=O)C=CC4(C)C3(F)C(OC(C)=O)CC12C (centres undefined)
inactive: [1] 0.8% | [2] -0.6% | [3] 2.4%

O=C(O)c1ccccc1Nc1cccc(C(F)(F)F)c1
inactive: [1] -4.2% | [2] -0.9% | [3] 1.9%

O=C(O)CCn1c(=S)n(CCC(=O)O)c2ccccc21
inactive: [1] 2.7% | [2] 0.3% | [3] 3.1%

O=C(O)Cc1ccc(-c2ccccc2)cc1
inactive: [1] 0.5% | [2] -1.2% | [3] 0.5%

C[C@]12CC[C@H]3C(=CCc4cc(O)ccc43)[C@@H]1CCC2=O
inactive: [1] 0.5% | [2] -0.6% | [3] 2.9%

COc1cc(/C=C(\C#N)C(=O)N2CCc3ccccc32)ccc1O
inactive: [1] 0.6% | [2] 1.6% | [3] 0.9%

CN1/C(=C\C=Nc2ccccc2)C(C)(C)c2ccccc21
inactive: [1] -1.1% | [2] 0.8% | [3] -0.6%

CC1=NN(C(=O)c2ccc(Br)cc2)C(O)(c2ccccc2)C1 (centres undefined)
inactive: [1] -2.9% | [2] -0.4% | [3] 4.5%

OCCOCCN1CCN(C(c2ccccc2)c2ccc(Cl)cc2)CC1 (centres undefined)
inactive: [1] 0.1% | [2] -1.8% | [3] 1.1%

CCCCN(CCCC)CCCOC(=O)c1ccc(N)cc1
inactive: [1] -1.6% | [2] 0.8% | [3] 1.4%

CC(C)(C)NCC(O)COc1ccccc1C(=O)CCc1ccccc1 (centres undefined)
inactive: [1] -5.8% | [2] -2% | [3] -4.9%

C[C@]12CCC(=O)C=C1CC[C@@H]1[C@@H]2[C@@H](O)C[C@@]2(C)[C@H]1CC[C@]2(O)C(=O)CO
inactive: [1] 2.1% | [2] -1.4% | [3] -10.2%

Cc1ccccc1-c1coc2cc(O)ccc2c1=O
inactive: [1] -3.4% | [2] 0.2% | [3] 1.6%

COc1cc(C(=O)CCN2CCC(c3ccccc3)C2)cc(OC)c1OC (centres undefined)
inactive: [1] 0.2% | [2] 1.9% | [3] 6.6%

C[C@H](CCC(=O)O)[C@H]1CC[C@H]2[C@@H]3C(=O)C[C@@H]4CC(=O)CC[C@]4(C)[C@H]3CC(=O)[C@]12C
inactive: [1] -1.4% | [2] -0.5% | [3] -0.9%

Cc1c(OCC(=O)NC(Cc2c[nH]c3ccc(O)cc23)C(=O)O)ccc2c3c(c(=O)oc12)CCC3 (centres undefined)
inactive: [1] 3.2% | [2] -1.1% | [3] 3.7%

CCN(CC)C1=C(Cl)C(=O)C(Cl)C12OCCO2 (centres undefined)
inactive: [1] 1% | [2] 0.6% | [3] -1%

CCc1cc(C(N)=S)ccn1
inactive: [1] 1.9% | [2] 0.9% | [3] -2.7%

COc1cc2oc(-c3ccc(O)cc3)cc(=O)c2c(OC)c1O
inactive: [1] -1.9% | [2] -0.3% | [3] -2.3%

CC(=O)[C@@H]1[C@@H](C(=O)c2ccc(C)cc2)[C@]2(C(=O)Nc3ccccc32)[C@H]2C=Cc3cc(F)ccc3N12
inactive: [1] 2.2% | [2] 1.6% | [3] -6.9%

OCCN(CCO)c1ccc2ccccc2c1
inactive: [1] -1.3% | [2] -1.2% | [3] -6.6%

Nc1nc2c(ncn2COC(CO)CO)c(=O)[nH]1
inactive: [1] -0.4% | [2] -1.1% | [3] -4.8%

Cc1nc(C)c(C)nc1C
inactive: [1] -1.1% | [2] -0.9% | [3] -9.1%

NC(=O)OCC(COC(N)=O)c1ccccc1
inactive: [1] -1% | [2] -1.7% | [3] -2.1%

Cc1ccc(C(=O)O)cc1NC(=O)c1cccs1
inactive: [1] -1.2% | [2] 0% | [3] 2%

Oc1ccccc1OCCOc1ccccc1OCCOc1ccccc1O
inactive: [1] 6.5% | [2] 0.7% | [3] -0.4%

O=C(OCCN1CCCC1)C1(c2ccccc2)CCCC1
inactive: [1] -3.9% | [2] -2.9% | [3] 2.6%
